For five compounds, z-score and composite z-score results are on record in PubChem BioAssay.

Activity calls are given as the source filed them.

Assay [1] in a line: optical density shifts of acrAB sulA E. coli – strain DRC41, OD650, 48 h, E. coli filamentation inducer project, primary screen (AID 1152).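 Also: E. coli MC1000 strain DRC41 lacking acrAB efflux pump and sulA.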 The following applies: higher = more signal, called active from +8 up or from −8 down.
A short description of assay [2]: probe aLefty1 binding on compound microarray – biochemical, small-molecule microarray, 635/667 nm fluorescence, primary screen (AID 1153).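 Also: score merges spot fluorescence with signal-to-noise ratio from the scanned slide images.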 The conditions noted are these: higher = more signal.
Assay [3] in a line: plasmodial surface anion channel blockers, osmotic lysis – cell-based, P. falciparum Indochina, OD700, 1 h, primary screen (AID 1154). The following applies: P. falciparum Indochina infected RBC osmotic lysis, higher = more signal, called active from +8 up or from −8 down.
Assay [4] is described as follows: plasmodial surface anion channel blockers, osmotic lysis – cell-based, P. falciparum Indochina, OD700, 2 h, primary screen (AID 1155).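 Also: lysis reports solute entry through the parasite surface anion channel PSAC.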 The conditions noted are these: P. falciparum Indochina infected erythrocytes, higher = more signal, called active from +8 up or from −8 down.
A short description of assay [5]: changes in parasitized red cell lysis, either direction – P. falciparum Indochina, OD700, 3 h, PSAC antagonist project, primary screen (AID 1156). The conditions noted are these: P. falciparum-infected erythrocytes, osmotic lysis, higher = more signal, called active from +8 up or from −8 down.
Assay [6] is described as follows: plasmodial surface anion channel blockers, osmotic lysis – cell-based, P. falciparum Indochina, OD700, 18 h, primary screen (AID 1157). The conditions noted are these: P. falciparum Indochina infected erythrocytes, osmotic lysis OD700, 18 h; higher = more signal, called active from +8 up or from −8 down.
Assay [7] in a line: S6 kinase pathway phospho-S6 level changes – cell-based, A549, cytoblot, luminescence, serum-stimulated, primary screen (AID 1158).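 Also: serum-stimulated A549 lung adenocarcinoma cells; signal is phosphorylated S6 detected by cytoblot immunostaining with HRP secondary.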 The conditions noted are these: 5 h, higher = more signal.
Assay [8] addresses NADPH oxidase 2 (Homo sapiens) (UniProt P04839). Put plainly: compounds shifting NOX2 Amplex Red fluorescence – cell-based, HEK293-NOX2, PMA-stimulated, NOX inhibitor project, primary screen (AID 1159). Also: test concentration not given here. The conditions noted are these: 45 min, higher = more signal, called active from +8 up or from −8 down.
The target of assay [9] is NADPH oxidase 4 (Homo sapiens) (UniProt Q9NPH5). Briefly: compounds shifting NOX4 Amplex Red fluorescence – cell-based, HEK293-NOX4, tetracycline-induced, NOX inhibitor project, primary screen (AID 1160). The following applies: HEK293-NOX4, Amplex Red H2O2 fluorescence, 45 min; higher = more signal, called active from +8 up or from −8 down.
In assay [10] the target is NADPH oxidase 5 (Homo sapiens) (UniProt Q96PH1). Put plainly: compounds shifting NOX5 Amplex Red fluorescence – cell-based, HEK293-NOX5, NOX inhibitor project, primary screen (AID 1161). The following applies: HEK293-NOX5, ionomycin, 45 min, higher = more signal.
Assay [11] is described as follows: compound effects on lung adenocarcinoma cell viability – A549, calcein-AM fluorescence, 48 h, basal, profiling panel (AID 1162). Also: test concentration not given here. The following applies: higher = more signal.
Assay [12] can be described thus: compound effects on differentiated 3T3-L1 adipocyte viability – cell-based, 3T3-L1 adipocytes, calcein-AM fluorescence, 48 h, basal, profiling panel (AID 1163). Also: test concentration not given here. The following applies: 3T3-L1 adipocytes viability, higher = more signal.
A short description of assay [13]: compound effects on hepatocellular carcinoma cell viability – HepG2, calcein-AM fluorescence, 48 h, basal, profiling panel (AID 1164). Also: test concentration not given here. The following applies: higher = more signal.
The nature of assay [14]: compound effects on multiple myeloma cell viability – MM1S, calcein-AM fluorescence, 48 h, basal, profiling panel (AID 1165).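 Also: viability of MM1S multiple myeloma cells under basal unstimulated conditions; test concentration not given here.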 The following applies: higher = more signal.
Assay [15] is described as follows: calcein-AM signal in unstimulated myeloma cells – cell-based, calcein-AM fluorescence, 48 h, PK04 Diversity Set, profiling panel (AID 1166).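 Also: cells grown under basal conditions without added stimulus; test concentration not given here.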 The following applies: RPMI8226 myeloma viability, higher = more signal.
The nature of assay [16]: JC-1 mitochondrial signal, unstimulated HepG2 cells – cell-based, JC-1 fluorescence, 24 h, 100 nL compound, profiling panel (AID 1167). Also: test concentration not given here. The conditions noted are these: HepG2 mitochondrial potential, higher = more signal.
The nature of assay [17]: JC-1 mitochondrial signal, unstimulated adipocytes – cell-based, JC-1 fluorescence, 3T3-L1 adipocytes, 24 h, 100 nL compound, profiling panel (AID 1168). Also: test concentration not given here. The conditions noted are these: JC-1 mitochondrial fluorescence, higher = more signal, called active from +8 up or from −8 down.
A short description of assay [18]: JC-1 mitochondrial signal, unstimulated myeloma cells – cell-based, JC-1 fluorescence, RPMI8226, 24 h, 100 nL compound, profiling panel (AID 1169). Also: test concentration not given here. The conditions noted are these: JC-1 mitochondrial potential fluorescence, higher = more signal.
The nature of assay [19]: JC-1 mitochondrial signal, unstimulated MM1S myeloma – cell-based, JC-1 fluorescence, 24 h, 100 nL compound, profiling panel (AID 1170). Also: test concentration not given here. The conditions noted are these: MM1S mitochondrial potential, higher = more signal.
Assay [20] in a line: resazurin metabolic signal in A549 cells – cell-based, resazurin fluorescence, 24 h, PK04 Diversity Set, profiling panel (AID 1171). Also: test concentration not given here. The conditions noted are these: A549 viability, higher = more signal, called active from +8 up or from −8 down. In general terms: Alamar Blue is a resazurin reagent that responds to reducing activity.

NADPH oxidase 4 (Homo sapiens), sequence (Q9NPH5 whole entry, looked up): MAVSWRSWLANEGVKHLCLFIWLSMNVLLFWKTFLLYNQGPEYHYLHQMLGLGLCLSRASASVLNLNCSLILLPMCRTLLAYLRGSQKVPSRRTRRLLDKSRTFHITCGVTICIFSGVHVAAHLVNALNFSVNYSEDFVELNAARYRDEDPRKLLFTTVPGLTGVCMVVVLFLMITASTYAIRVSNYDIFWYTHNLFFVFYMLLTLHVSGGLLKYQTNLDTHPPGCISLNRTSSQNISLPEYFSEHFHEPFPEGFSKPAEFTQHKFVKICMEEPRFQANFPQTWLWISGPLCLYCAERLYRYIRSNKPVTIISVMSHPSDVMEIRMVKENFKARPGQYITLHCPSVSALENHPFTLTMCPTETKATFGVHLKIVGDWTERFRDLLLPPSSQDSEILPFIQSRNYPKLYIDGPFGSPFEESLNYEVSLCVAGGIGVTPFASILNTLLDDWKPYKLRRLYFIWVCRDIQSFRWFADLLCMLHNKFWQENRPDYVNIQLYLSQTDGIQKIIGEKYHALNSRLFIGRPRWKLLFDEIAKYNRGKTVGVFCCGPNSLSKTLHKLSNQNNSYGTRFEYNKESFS
NADPH oxidase 2 (Homo sapiens), sequence (P04839 whole entry, looked up): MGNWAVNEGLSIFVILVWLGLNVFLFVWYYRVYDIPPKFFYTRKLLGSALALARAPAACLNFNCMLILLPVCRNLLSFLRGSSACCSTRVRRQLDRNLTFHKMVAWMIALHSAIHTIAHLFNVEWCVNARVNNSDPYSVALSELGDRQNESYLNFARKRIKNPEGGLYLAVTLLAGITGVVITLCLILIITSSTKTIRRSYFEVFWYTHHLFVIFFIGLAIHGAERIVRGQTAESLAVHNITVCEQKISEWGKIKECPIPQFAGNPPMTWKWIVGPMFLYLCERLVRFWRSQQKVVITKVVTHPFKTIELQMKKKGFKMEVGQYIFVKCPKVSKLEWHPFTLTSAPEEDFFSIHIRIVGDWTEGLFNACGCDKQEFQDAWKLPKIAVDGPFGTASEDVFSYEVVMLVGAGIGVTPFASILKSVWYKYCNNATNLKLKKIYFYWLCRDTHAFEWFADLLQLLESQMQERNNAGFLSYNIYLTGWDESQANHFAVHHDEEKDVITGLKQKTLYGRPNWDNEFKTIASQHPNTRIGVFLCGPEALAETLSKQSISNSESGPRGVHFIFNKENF
NADPH oxidase 5 (Homo sapiens), sequence (Q96PH1 whole entry, looked up): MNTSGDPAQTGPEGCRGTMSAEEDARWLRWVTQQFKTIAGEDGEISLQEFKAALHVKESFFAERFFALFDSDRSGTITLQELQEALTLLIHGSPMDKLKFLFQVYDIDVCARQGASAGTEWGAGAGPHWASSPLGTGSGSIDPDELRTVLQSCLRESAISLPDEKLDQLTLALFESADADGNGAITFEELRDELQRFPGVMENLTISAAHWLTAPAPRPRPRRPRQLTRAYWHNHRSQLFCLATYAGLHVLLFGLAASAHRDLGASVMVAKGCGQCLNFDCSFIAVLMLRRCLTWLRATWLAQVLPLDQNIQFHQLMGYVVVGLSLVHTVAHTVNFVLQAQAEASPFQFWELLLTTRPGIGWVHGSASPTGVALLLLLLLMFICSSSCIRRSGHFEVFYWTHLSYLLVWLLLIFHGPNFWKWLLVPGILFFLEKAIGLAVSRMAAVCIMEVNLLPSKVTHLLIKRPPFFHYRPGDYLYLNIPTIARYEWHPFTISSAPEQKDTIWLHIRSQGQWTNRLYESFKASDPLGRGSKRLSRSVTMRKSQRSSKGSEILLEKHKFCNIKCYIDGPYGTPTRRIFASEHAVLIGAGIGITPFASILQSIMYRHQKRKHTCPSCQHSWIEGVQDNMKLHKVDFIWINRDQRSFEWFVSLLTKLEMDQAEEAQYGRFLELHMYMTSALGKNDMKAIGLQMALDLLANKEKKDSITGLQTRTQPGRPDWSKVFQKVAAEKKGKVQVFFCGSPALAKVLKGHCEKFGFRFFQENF

For `COc1ccc(COC(=O)NN=C2C[C@@H](O)[C@@H](O)[C@@H]3[C@@H]4C(=O)N(C5CCCCC5)C(=O)[C@@H]4CC[C@H]23)cc1`, the z-score is -1.01 (inactive) in assay [1]; 9.99 (active) in [3]; 1.51 (inactive) in assay [4]; 0.103 (inactive) in [5]; 0.549 (inactive) in [6]; 0.173 in assay [7]. For the same compound, the z-score in assay [8] was -0.248 (inactive); in assay [9] it was 0.507 (inactive); in [10], -0.712; in assay [11] it was -0.574; in assay [12] it was -1.09; in assay [13], -0.543. In addition, the z-score in assay [14] was -1.15; in [15], -0.733; in assay [16], -0.895; in assay [17], -1.69 (inactive); in assay [18], 0.249; in assay [19] it was -0.244. Besides, in assay [20], the z-score was 0.0299 (inactive). In [2], this compound had a composite z-score of -0.0611.

As to `COC(=O)CC=C[C@@H](C)[C@@H](C=NOCC[C@@H]1C=C[C@H](OC(C)=O)[C@@H](COC(C)=O)O1)OC`, the z-score was -0.35 (inactive) in assay [1]; 0.551 (inactive) in assay [3]; 0.239 (inactive) in assay [4]; -0.5 (inactive) in assay [5]; 0.171 (inactive) in [6]; -0.801 in [7]. Further, the z-score is 0.464 (inactive) in assay [8]; 0.934 (inactive) in assay [9]; 0.855 in assay [10]; 1.29 in assay [11]; -0.0264 in assay [12]; 0.436 in assay [13]. Besides, the z-score in assay [14] was -0.616; in assay [15], 0.238; in assay [16], -0.514; in [17], -0.43 (inactive); in assay [18], -0.133; in assay [19], -0.324. Further, the z-score in assay [20] is -0.393 (inactive). This compound came in with a composite z-score in [2] of -0.0969.

Take `COc1cccc([C@H]2Oc3ccc(OC)cc3C(=NOC[C@@H](C)[C@H](OCc3ccccc3)C(C)C)[C@@H]2O)c1`: the z-score was -1.25 (inactive) in [1]; 2.57 (inactive) in [3]; 0.947 (inactive) in assay [4]; 0.0083 (inactive) in assay [5]; 0.612 (inactive) in assay [6]; -0.891 in [7]. Besides, the z-score in assay [8] is -0.364 (inactive); in assay [9], -2.1 (inactive); in assay [10], -1.97; in [11], -0.956; in assay [12], 0.488; in assay [13], -0.744. In addition, the z-score in assay [14] is -0.596; in assay [15], -2.12; in [16], -3.51; in [17], -0.65 (inactive); in [18] it was -0.188; in [19], 0.748. Further, in [20], the z-score is 0.385 (inactive). In assay [2], this compound gave a composite z-score of -0.0428.

With `CCOC(=O)NN=C1C[C@@H](O)[C@@H](O)[C@@H]2[C@@H]3C(=O)N(c4ccc(F)cc4F)C(=O)[C@@H]3CC[C@@H]12`, the z-score in [1] was -0.588 (inactive); in assay [3] it was 1.73 (inactive); in assay [4] it was 0.719 (inactive); in assay [5], 0.171 (inactive); in [6], 0.0581 (inactive); in [7], -0.561. The z-score in assay [8] is 0.992 (inactive); in [9] it was 0.605 (inactive); in assay [10], -0.407; in [11] it was 0.187; in assay [12], -0.384; in assay [13] it was -1.12. Further, the z-score in assay [14] was 0.218; in assay [15] it was 0.617; in assay [16], 0.333; in [17] it was 0.076 (inactive); in assay [18] it was 0.285; in [19], -0.326. The z-score in [20] is 0.485 (inactive). This compound also registered a composite z-score in assay [2] of 0.197.

For `CCOC(=O)CCN1C(=O)[C@H]2[C@H]3[C@H](O)[C@H](O)CC(=NOCC(C)C)[C@H]3CC[C@H]2C1=O`, the z-score is 0.867 (inactive) in assay [1]; 0.0425 (inactive) in assay [3]; -0.153 (inactive) in assay [4]; 0.298 (inactive) in assay [5]; 0.304 (inactive) in [6]; -0.0487 in [7]. The z-score was -0.864 (inactive) in assay [8]; 0.148 (inactive) in assay [9]; 0.444 in assay [10]; 0.0183 in assay [11]; 0.179 in [12]; -0.268 in [13]. Moreover, the z-score in assay [14] was 0.324; in [15] it was -0.75; in assay [16], 0.364; in [17], 0.295 (inactive); in [18] it was -0.324; in [19], -1.03. Also, the z-score in assay [20] is -0.86 (inactive). Besides, in [2], the composite z-score was -0.0519.
